# Laboratory results published in the supplement of paper PMC6089552.
# Among all 3,200 compounds or so, about 300 (9.4%) showed activity. What follows is part of a selection rich in actives, with near analogues and random picks from the rest. Values without a mark were called inactive.
# System: A673/TR/shEF
# Assay: cell viability (LOESS-normalised, relative to median of negative controls) (log2 ratio); higher = more viable cells (less compound effect), active = hit call of the paper (over 3 MAD below the median)
# Settings: treatment time: 72 h
# Method in brief: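 For three days, A673/TR/shEF Ewing sarcoma cells in 384-well plates (1,500 per well) were treated with library compounds at two or more concentrations or with DMSO controls, after doxycycline had been added or withheld 24 h beforehand to induce EWS-FLI1 shRNA knockdown. Viability was read by CellTiter-Glo luminescence on an Envision reader. The data were LOESS-corrected per plate, divided by the median of negative controls and log2-transformed.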
# [1] = 0.25 µM, library screen: screen1, EWS-FLI1 expression: high (no doxycycline)
# [2] = 0.25 µM, library screen: screen1, EWS-FLI1 expression: low (doxycycline-induced shRNA knockdown)
# [3] = 2.5 µM, library screen: screen1, EWS-FLI1 expression: high (no doxycycline)
# [4] = 2.5 µM, library screen: screen1, EWS-FLI1 expression: low (doxycycline-induced shRNA knockdown)
# [5] = 0.25 µM, library screen: screen2, EWS-FLI1 expression: high (no doxycycline)
# [6] = 0.25 µM, library screen: screen2, EWS-FLI1 expression: low (doxycycline-induced shRNA knockdown)
# [7] = 2.5 µM, library screen: screen2, EWS-FLI1 expression: high (no doxycycline)
# [8] = 2.5 µM, library screen: screen2, EWS-FLI1 expression: low (doxycycline-induced shRNA knockdown)
smiles,measurement,setting,value
CCCCSP(=O)(SCCCC)SCCCC,cell viability (log2),[1],-0.12 (active)
same,cell viability (log2),[2],0.121
same,cell viability (log2),[3],0.0791
same,cell viability (log2),[4],0.0846
CC1=C[C@@H]2c3cccc4[nH]cc(c34)C[C@H]2N(C)C1,cell viability (log2),[5],0.126
same,cell viability (log2),[6],0.0939
same,cell viability (log2),[7],0.18
same,cell viability (log2),[8],0.0817
CCOP(=S)(OCC)SCSCC,cell viability (log2),[1],0.102
same,cell viability (log2),[2],-0.0178
same,cell viability (log2),[3],0.0726
same,cell viability (log2),[4],0.115
NC1CC1c1ccccc1 (stereo unspecified),cell viability (log2),[1],0.107
same,cell viability (log2),[2],0.128
same,cell viability (log2),[3],0.188
same,cell viability (log2),[4],0.0868
COc1ccc2c3c1O[C@H]1[C@@H](O)CCC4[C@@H](C2)N(C)CC[C@@]341 (stereo partly specified),cell viability (log2),[1],0.0725
same,cell viability (log2),[2],0.0483
same,cell viability (log2),[3],0.0123
same,cell viability (log2),[4],0.128
C=CCN1CCC2(C)c3cc(O)ccc3CC1C2C (stereo unspecified),cell viability (log2),[5],0.143
same,cell viability (log2),[6],0.072
same,cell viability (log2),[7],0.0589
same,cell viability (log2),[8],0.0707
N#Cc1c(Cl)c(Cl)c(Cl)c(C#N)c1Cl,cell viability (log2),[1],-0.0732
same,cell viability (log2),[2],0.00425
same,cell viability (log2),[3],-0.219 (active)
same,cell viability (log2),[4],0.063
N#Cc1c(Cl)cccc1Cl,cell viability (log2),[1],0.126
same,cell viability (log2),[2],0.0183
same,cell viability (log2),[3],0.084
same,cell viability (log2),[4],0.0798
CCCCOC(=O)c1ccccc1C(=O)OCc1ccccc1,cell viability (log2),[1],0.109
same,cell viability (log2),[2],0.0867
same,cell viability (log2),[3],0.0605
same,cell viability (log2),[4],0.00546
C[C@@H]1c2cc(O)c(O)cc2CCN1C,cell viability (log2),[5],0.203
same,cell viability (log2),[6],0.114
same,cell viability (log2),[7],0.129
same,cell viability (log2),[8],0.102
C[N+]1(C)C2CC(OC(=O)C(CO)c3ccccc3)CC1C1OC12 (stereo unspecified),cell viability (log2),[1],0.0929
same,cell viability (log2),[2],0.0137
same,cell viability (log2),[3],0.182
same,cell viability (log2),[4],0.0439
CC(C)(C)c1cc(C=C(C#N)C#N)cc(C(C)(C)C)c1O,cell viability (log2),"0.025 µM, library screen: screen1, EWS-FLI1 expression: high (no doxycycline)",0.176
same,cell viability (log2),"0.025 µM, library screen: screen1, EWS-FLI1 expression: low (doxycycline-induced shRNA knockdown)",0.0512
same,cell viability (log2),[1],0.092
same,cell viability (log2),[2],0.0707
same,cell viability (log2),[5],0.104
same,cell viability (log2),[6],0.0526
same,cell viability (log2),[3],-1.1 (active)
same,cell viability (log2),[4],-0.0795
same,cell viability (log2),[7],0.0132
same,cell viability (log2),[8],0.112
same,cell viability (log2),"25 µM, library screen: screen1, EWS-FLI1 expression: high (no doxycycline)",-3.7 (active)
same,cell viability (log2),"25 µM, library screen: screen1, EWS-FLI1 expression: low (doxycycline-induced shRNA knockdown)",-2.45 (active)
CCC1C2CC3[C@@H]4N(C)c5ccccc5[C@]45CC(C2[C@H]5O)N3[C@@H]1O (stereo partly specified),cell viability (log2),[1],0.014
same,cell viability (log2),[2],-0.00944
same,cell viability (log2),[3],0.104
same,cell viability (log2),[4],0.0619
CCC(=O)Nc1ccc(Cl)c(Cl)c1,cell viability (log2),[1],0.114
same,cell viability (log2),[2],-0.0209
same,cell viability (log2),[3],0.0655
same,cell viability (log2),[4],0.0703
CC(=O)[O][Hg][c]1ccccc1,cell viability (log2),[1],-0.557 (active)
same,cell viability (log2),[2],-0.147
same,cell viability (log2),[3],-2.86 (active)
same,cell viability (log2),[4],-2.46 (active)
NCC(=O)c1ccccc1,cell viability (log2),[1],0.0631
same,cell viability (log2),[2],0.0462
same,cell viability (log2),[3],0.0615
same,cell viability (log2),[4],-0.00509
CCCN1CCCC2Cc3[nH]ncc3CC21 (stereo unspecified),cell viability (log2),[5],0.135
same,cell viability (log2),[6],0.086
same,cell viability (log2),[7],0.231
same,cell viability (log2),[8],0.107
C[C@@H]1C[C@@H]([C@H](O)CC2CC(=O)NC(=O)C2)C(=O)[C@@H](C)C1,cell viability (log2),"0.025 µM, library screen: screen2, EWS-FLI1 expression: high (no doxycycline)",0.156
same,cell viability (log2),"0.025 µM, library screen: screen2, EWS-FLI1 expression: low (doxycycline-induced shRNA knockdown)",0.119
same,cell viability (log2),[1],0.141
same,cell viability (log2),[2],0.0197
same,cell viability (log2),[5],0.0548
same,cell viability (log2),[6],0.0334
same,cell viability (log2),[3],-0.514 (active)
same,cell viability (log2),[4],-0.278 (active)
same,cell viability (log2),[7],-0.922 (active)
same,cell viability (log2),[8],-0.399 (active)
same,cell viability (log2),"25 µM, library screen: screen2, EWS-FLI1 expression: high (no doxycycline)",-2.23 (active)
same,cell viability (log2),"25 µM, library screen: screen2, EWS-FLI1 expression: low (doxycycline-induced shRNA knockdown)",-1.54 (active)
COc1ccc(CN2CCN(Cc3cccc(OC)c3)CC2)cc1,cell viability (log2),[1],-9.1e-05
same,cell viability (log2),[2],0.123
same,cell viability (log2),[3],0.136
same,cell viability (log2),[4],0.0992
ClC(Cl)=C(c1ccc(Cl)cc1)c1ccc(Cl)cc1,cell viability (log2),[1],0.0882
same,cell viability (log2),[2],0.047
same,cell viability (log2),[3],0.0599
same,cell viability (log2),[4],0.0669
CC[C@H]1CN2CC[C@H]1C[C@@H]2[C@@H](O)c1ccnc2ccc(OC)cc12,cell viability (log2),[1],0.074
same,cell viability (log2),[2],0.121
same,cell viability (log2),[3],0.133
same,cell viability (log2),[4],0.0925
COc1cc(C[C@@H](C)N)c(OC)cc1I,cell viability (log2),[5],0.178
same,cell viability (log2),[6],0.0876
same,cell viability (log2),[7],0.142
same,cell viability (log2),[8],0.145
CCCC1CCCCN1 (stereo unspecified),cell viability (log2),[1],0.115
same,cell viability (log2),[2],0.153
same,cell viability (log2),[3],0.172
same,cell viability (log2),[4],0.128
CC(Cc1ccc(O)cc1)NCC(O)c1cc(O)cc(O)c1 (stereo unspecified),cell viability (log2),[1],0.143
same,cell viability (log2),[2],0.0538
same,cell viability (log2),[5],0.23
same,cell viability (log2),[6],0.0381
same,cell viability (log2),[3],0.142
same,cell viability (log2),[4],0.063
same,cell viability (log2),[7],0.166
same,cell viability (log2),[8],0.00325
